Inconclusive results are not listed. Active and inactive are the calls of the source. Calls come from the whole dose curve; as a rule, active = well fitted curve in the direction sought with a large enough effect; inconclusive = small, poorly fitted or top-dose-only effect, or another doubt; inactive = no such curve, though single readings can be large; an effect the other way counts as inactive or inconclusive.
Tests used:
[1] = target: Calcium and integrin-binding protein 1 (Homo sapiens) (UniProt Q99828); test: Primary qHTS for Identification of Calcium Integrin Binding Protein 1 (CIB1) Competitor (AID 1508620);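 note: GST tagged CIB1 binding a fluorescein labelled alphaIIb integrin peptide tracer; top concentration of the series differs between compounds; % is set by controls: 0 for no effect and ±100 for the full control effect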
Procedure, shortened: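 Fluorescence polarization competition: GST-tagged CIB1 (1 uM final) preincubated with compound 15 min at room temperature, then FITC-labelled alphaIIb peptide (100 nM final) added. After 15 min at room temperature, polarization read at Ex 480/Em 540.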

[2] = Primary qHTS for inhibitors of nuclear receptor binding SET domain protein 2 (NSD2) in an isogenic RCH-ACV NSD2 p.E1099K mutant (9B) (AID 1645876); note: nearly all actives have a fitted effect of over 70% in size
[3] = Primary qHTS for inhibitors of nuclear receptor binding SET domain protein 2 (NSD2) in an RCH-ACV wild type WT cells (2C) (AID 1645877); note: nearly all actives have a fitted effect of over 70% in size
[4] = target: Catechol O-methyltransferase (Homo sapiens) (UniProt P21964); test: Confirmatory Screen for Target Class Profiling of Small Molecule Inhibitors of Methyltransferases (AID 1745852); conditions: MTase-Glo luminescence, SAH detection, recombinant enzyme; measured here: COMT max response; stronger effect = lower value; for activity change, negative = inhibition: % is set by controls: 0 for no effect and ±100 for the full control effect
[5] = target: Guanidinoacetate N-methyltransferase (Homo sapiens) (UniProt Q14353); test: as above; conditions: MTase-Glo luminescence, SAH detection, recombinant enzyme; activity change, negative = inhibition: at 57.3 µM (top of the series) unless noted
[6] = target: Nicotinamide N-methyltransferase (Homo sapiens) (UniProt P40261); test: as above; conditions: MTase-Glo luminescence, SAH detection, recombinant enzyme; measured here: NNMT max response; stronger effect = lower value
[7] = target: Phenylethanolamine N-methyltransferase (Homo sapiens) (UniProt P11086); test: as above; conditions: MTase-Glo luminescence, SAH detection, recombinant enzyme; measured here: PNMT max response; stronger effect = lower value
Sequence of Phenylethanolamine N-methyltransferase (Homo sapiens) (P11086 whole entry, looked up): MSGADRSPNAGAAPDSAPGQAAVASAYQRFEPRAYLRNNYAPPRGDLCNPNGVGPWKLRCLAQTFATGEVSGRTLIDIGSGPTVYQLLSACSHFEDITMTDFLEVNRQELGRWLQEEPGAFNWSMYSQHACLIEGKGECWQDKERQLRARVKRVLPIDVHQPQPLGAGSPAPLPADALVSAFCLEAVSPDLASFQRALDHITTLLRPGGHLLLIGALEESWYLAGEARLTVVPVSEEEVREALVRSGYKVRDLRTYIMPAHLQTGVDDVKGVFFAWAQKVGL

Sequence of Nicotinamide N-methyltransferase (Homo sapiens) (P40261 whole entry, looked up): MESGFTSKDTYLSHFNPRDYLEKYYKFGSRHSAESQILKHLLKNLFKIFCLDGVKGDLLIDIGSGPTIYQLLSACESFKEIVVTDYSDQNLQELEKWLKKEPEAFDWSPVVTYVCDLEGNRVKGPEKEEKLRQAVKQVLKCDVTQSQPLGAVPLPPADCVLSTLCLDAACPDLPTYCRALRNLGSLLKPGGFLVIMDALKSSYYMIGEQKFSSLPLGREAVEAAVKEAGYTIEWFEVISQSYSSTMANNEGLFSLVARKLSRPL
Sequence of Catechol O-methyltransferase (Homo sapiens) (P21964 whole entry, looked up): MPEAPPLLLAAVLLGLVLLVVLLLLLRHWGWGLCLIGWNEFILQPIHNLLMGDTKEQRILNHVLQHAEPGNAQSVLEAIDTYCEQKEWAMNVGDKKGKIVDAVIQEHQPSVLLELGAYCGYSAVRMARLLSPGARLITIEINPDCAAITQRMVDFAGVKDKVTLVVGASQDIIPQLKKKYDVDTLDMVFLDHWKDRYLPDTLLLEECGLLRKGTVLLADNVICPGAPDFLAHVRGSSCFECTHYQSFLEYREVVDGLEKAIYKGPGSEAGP
Sequence of Calcium and integrin-binding protein 1 (Homo sapiens) (Q99828 whole entry, looked up): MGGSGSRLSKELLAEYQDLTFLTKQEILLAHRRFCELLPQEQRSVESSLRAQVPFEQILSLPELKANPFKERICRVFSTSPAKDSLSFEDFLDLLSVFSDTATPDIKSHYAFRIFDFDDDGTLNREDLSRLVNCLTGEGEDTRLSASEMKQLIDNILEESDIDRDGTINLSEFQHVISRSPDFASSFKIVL

CC1(C)CC[C@]2(C(=O)O[C@@H]3O[C@H](CO)[C@@H](O)[C@H](O)[C@H]3O)CC[C@]3(C)C(=CCC4[C@@]5(C)C[C@@H](O)[C@H](O)[C@@](C)(CO)C5[C@H](O)C[C@]43C)C2[C@@H]1O (stereo partly specified)
Potency [1]: inactive | Potency [2]: inactive | Potency [3]: inactive | activity [4]: -79.3% | activity change, negative = inhibition [5]: 0% [at 19.1 µM] | activity [6]: 4% | activity [7]: 3.8%

CSC(=O)OCC1=C[C@@H]2OC(=O)C3=CO[C@@H](O[C@@H]4O[C@H](CO)[C@@H](O)[C@H](O)[C@H]4O)[C@H]1[C@@H]32
Potency [1]: inactive | Potency [2]: inactive | Potency [3]: inactive | activity [4]: -58.6% | activity change, negative = inhibition [5]: -9.29% [at 29.8 µM] | activity [6]: -7.9% | activity [7]: -7.61%

CC1CC(=O)C2=C(O1)OC1(C)CCC3C(C)(C)C4OC4C(=O)C3(C)C1C2 (stereo unspecified)
Potency [1]: inactive | Potency [2]: inactive | Potency [3]: inactive | activity [4]: -27.1% | activity change, negative = inhibition [5]: 0% | activity [6]: -84.6% | activity [7]: -2.49%

C[C@@H]1C[C@@H](O)[C@@]2(CO)C(CO)=CCC[C@@H]2[C@@]12C[C@@H](c1ccoc1)OC2=O
Potency [1]: inactive | Potency [2]: inactive | Potency [3]: inactive

CC(C)(O)C1CC=C(C(=O)OC[C@H]2O[C@@H](Oc3cc(C(=O)O)cc(O)c3O)[C@H](O)[C@@H](O)[C@@H]2O)CC1 (stereo partly specified)
Potency [1]: inactive | Potency [2]: inactive | Potency [3]: inactive | activity [4]: -82.4% | activity change, negative = inhibition [5]: -6.92% [at 29.8 µM] | activity [6]: -6.11% | activity [7]: -6.07%

C[C@]1(C2CCCC2)Cc2cc(OCC(=O)O)c(Cl)c(Cl)c2C1=O
Potency [1]: inactive | Potency [2]: inactive | Potency [3]: inactive | activity [4]: -5.66% | activity change, negative = inhibition [5]: -6.29% | activity [6]: -48.2% | activity [7]: -6.93%

COc1ccc(C(=O)OC2C3C=COC(OC4OC(CO)C(O)C(O)C4O)C3C3(CO)OC23)cc1OC (stereo unspecified)
Potency [1]: inactive | Potency [2]: inactive | Potency [3]: inactive

CC(C)=C1CC2C(CCC2(C)O)C(C)(O)CC1=O (stereo unspecified)
Potency [1]: inactive | Potency [2]: inactive | Potency [3]: inactive | activity [4]: -78.9% | activity change, negative = inhibition [5]: 0% | activity [6]: 3.19% | activity [7]: 3.52%

CC(=O)OC1CC(=O)C2(C)C3CC4=C(OC(C)CC4=O)OC3(C)CCC2C1(C)C (stereo unspecified)
Potency [1]: inactive | Potency [2]: inactive | Potency [3]: inactive | activity [4]: -40.9% | activity change, negative = inhibition [5]: 0.0637% [at 29.8 µM] | activity [6]: -81.2% | activity [7]: 0.0652%

CC1=C2CC3C(CCC3(C)O)C(C)(O)CC2OC1=O (stereo unspecified)
Potency [1]: inactive | Potency [2]: inactive | Potency [3]: inactive | activity [4]: -78.6% | activity change, negative = inhibition [5]: 0% | activity [6]: 0% | activity [7]: 0%

O=C(CCc1ccccc1)c1c(O)c([C@@H]2O[C@H](CO)[C@@H](O)[C@H](O)[C@H]2O)c(O)c([C@@H]2O[C@H](CO)[C@@H](O)[C@H](O)[C@H]2O)c1O
Potency [1]: inactive | Potency [2]: inactive | Potency [3]: inactive | activity [4]: -89.3% | activity change, negative = inhibition [5]: 2.13% [at 19.1 µM] | activity [6]: -0.132% | activity [7]: 4.21%

COc1cc(/C=C/C(=O)O[C@H]2[C@@H]3C=CO[C@@H](O[C@@H]4O[C@H](CO)[C@@H](O)[C@H](O)[C@H]4O)[C@@H]3[C@@]3(CO)O[C@@H]23)ccc1O
Potency [1]: inactive | Potency [2]: inactive | Potency [3]: inactive | activity [4]: -66.9% | activity change, negative = inhibition [5]: 0% [at 29.8 µM] | activity [6]: 1.36% | activity [7]: -3.15%

CC1=CC(=O)CC(C)(C)C1CO[C@@H]1O[C@H](CO)[C@@H](O)[C@H](O)[C@H]1O (stereo partly specified)
Potency [1]: inactive | Potency [2]: inactive | Potency [3]: inactive

C=C[C@H]1[C@H](O[C@@H]2O[C@H](CO)[C@@H](O)[C@H](O)[C@H]2O)OC=C(C(=O)OC)[C@H]1CCO
Potency [1]: inactive | Potency [2]: inactive | Potency [3]: inactive | activity [4]: -72.1% | activity change, negative = inhibition [5]: -3.63% | activity [6]: -12.2% | activity [7]: -3.1%

O=C(O)CC(CCc1ccccc1)OC1OC(CO)C(O)C(O)C1O (stereo unspecified)
Potency [1]: inactive | Potency [2]: inactive | Potency [3]: inactive | activity [4]: -76.5% | activity change, negative = inhibition [5]: -3.69% | activity [6]: -1.93% | activity [7]: -2.51%

C[C@@H]1O[C@@H](OC[C@H]2O[C@@H](OCc3ccccc3)[C@H](O)[C@@H](O)[C@@H]2O)[C@H](O)[C@H](O)[C@H]1O
Potency [1]: inactive | Potency [2]: inactive | Potency [3]: inactive | activity [4]: -64.3% | activity change, negative = inhibition [5]: -3.1% [at 29.8 µM] | activity [6]: -3.31% | activity [7]: -2.48%

CC1=CCC(O)C2(C)CCC3C(C)C(=O)OC3C12 (stereo unspecified)
Potency [1]: inactive | Potency [2]: inactive | Potency [3]: inactive | activity [4]: -77% | activity change, negative = inhibition [5]: 0% | activity [6]: 2.91% | activity [7]: -2.6%

C=C(C(=O)O)[C@@H]1CC[C@H](C)[C@@H]2CC(=O)C(C)=C2C1
Potency [1]: inactive | Potency [2]: inactive | Potency [3]: inactive | activity [4]: -63.8% | activity change, negative = inhibition [5]: 1.33% | activity [6]: -2.63% | activity [7]: -9%

C/C(=C\CC/C(C)=C/CC[C@]1(C)CCc2cc(O)cc(C)c2O1)CC/C=C(\C)C(=O)O
Potency [1]: inactive | Potency [2]: inactive | Potency [3]: inactive | activity [4]: -20.5% | activity change, negative = inhibition [5]: 0% [at 29.8 µM] | activity [6]: -14.3% | activity [7]: -0.0782%

Reference: PubChem BioAssay (NCATS)
